Where “and” joins values, the source holds several entries; their conditions need not be identical. Equal entries are not always repeated. In all, about 410,000 compounds went through this assay and about 18,000 (4.4%) were called active. About 7% were inconclusive and are not listed. No stated cut-off is given here; in the data, active means activity change below about -60%; inconclusive means no clear call, values can overlap the other calls; inactive means above about -39%. Only a selection was taken, and actives are over-represented in it overall. A structure can be active in one record and inactive in another.
experiment: qHTS Assay for inhibitors of the human cytomegalovirus (HCMV); details: HFF cells, HCMV-luciferase reporter, 72 h; at 57.5 µM; stronger effect = lower value
Procedure, shortened: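 Inhibition of viral replication was scored as loss of reporter luminescence in HFFs infected with HCMV-luciferase (MOI 1 PFU/cell) for 72 h; compounds tested at 2 doses, normalized to buffer and Salinomycin controls.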
On the % scale 0 is the no-effect control and ±100 the full control effect.

Row | Structure (SMILES) | activity change, negative = inhibition
1 | CCOc1ccccc1NC(=O)Cn1c(=O)n(Cc2ccco2)c(=O)c2sc3ccccc3c21 | 30.3% (inactive)
2 | N#Cc1cccc(NC(=O)CN2CCCCCC2)c1 | -11.3% (inactive)
3 | Cc1cc(C(=O)CCl)c(C)n1CC1COc2ccccc2O1 (configuration not stated) | -96.1% (active)
4 | COc1ccc(C(=O)N2CCCCC2C(=O)Nc2ccc(-n3nc(C)cc3C)cc2)o1 (configuration not stated) | 7.64% (inactive)
5 | Cc1ccc(Cl)cc1NC(=O)C1CCCN(c2cnccn2)C1 (configuration not stated) | -33.4% (inactive) and -71.5% (active)
6 | O=C1C=C(c2ccc(Cl)cc2)C(=O)N1Nc1ccccc1 | -97.6% (active)
7 | CCn1c(CSc2nc(C)cc(C)n2)nnc1SCC(N)=O | -18.8% (inactive)
8 | O=C(Nn1c(-c2ccc(Cl)cc2)nc2ccccc2c1=O)c1cccnc1Cl | -11.2% (inactive)
9 | CSc1nc2ccc(C)cc2c(=O)n1-c1cccnc1 | -87.3% (active)
10 | CCOc1ccc(C(CC(=O)O)n2cnnn2)cc1OC (configuration not stated) | -29.4% (inactive)
11 | CCN(CC)CCNc1ncnc2c1cnn2-c1cc(Cl)ccc1C | -19.7% (inactive)
12 | Cc1cc(C)nc(S/C=C/C(=O)c2ccccc2)n1 | -90.7% (active)
13 | COC(=O)Cc1[nH]n(-c2nc3ccccc3s2)c(=O)c1C(C)=Nc1ccc(OC)cc1 | -94.3% (active)
14 | Cc1cccc(-c2nnc(SCC(=O)N3CCCc4ccccc43)o2)c1 | -13.3% (inactive)
15 | Cn1nnnc1SCCCNCc1ccc(Cl)cc1 | 5.82% (inactive)
16 | Cc1[nH]c2ccc(S(N)(=O)=O)cc2c1C | 28% (inactive)
17 | CC1CCC(C(C)C)C(=O)/C1=C\c1ccc(NC(=O)CCC(=O)O)cc1 (configuration not stated) | -26.4% (inactive)
18 | COc1ccc(S(=O)(=O)N2CCOCC2)cc1NC(=O)CSc1cc(C)ccc1C | -10.1% (inactive)
19 | CCOc1cc(-c2noc(CCC(=O)N3CCOCC3)n2)ccc1OC | 2.89% (inactive)
20 | CC(C)(C)Oc1ccccc1Nc1nc(NCCO)nc(N2CCCC2)n1 | 1.45% (inactive)
21 | CCOC(=O)C1(C(F)(F)F)N=C(N(C)C)OC(N(C)C)=N1 | 9.94% (inactive)
22 | CCOc1ccc(CNC(=O)C2CCN(c3nnc(-n4cccc4CNc4ccc(C)cc4)s3)CC2)cc1OC | -18.2% (inactive)

Row | Structure (SMILES) | activity change, negative = inhibition
23 | CCOc1ccc(CCN2C(=O)C(=O)N([C@@H](CC(C)C)CN3CCC[C@H]3CN3C(=O)C(=O)NC[C@@H]3Cc3ccccc3)C[C@@H]2CC(C)C)cc1 | -7.85% (inactive)
24 | COc1ccc(Sc2ccc(NC(=O)c3cccc(Cl)c3)cc2C#N)cc1 | -22.8% (inactive)
25 | O=c1oc2ccccc2cc1-c1cn(-c2ccccc2)c(=S)[nH]1 | -86.5% (active)
26 | CCCCC(=O)NC(c1ccc(OC)c(OC)c1)c1ccc2cccnc2c1O (configuration not stated) | -103% (active)
27 | Cc1ccc2nc(COc3cccc(NC(=O)Nc4ccc(C)c(Cl)c4)c3)cc(=O)n2c1 | 26.6% (inactive)
28 | COc1ccc(C2=NS(=O)(=O)N(C)C(C(=O)NC(C)c3ccccc3)=C2)cc1 (configuration not stated) | -13.9% (inactive) and -20.9% (inactive)
29 | COc1ccc(S(=O)(=O)N2CCN(C(=S)NCC3CCCO3)CC2)cc1OC (configuration not stated) | 4.06% (inactive)
30 | CCn1cc(C(=O)N2CCN(c3cc(C)ccc3C)CC2)c(=O)c2cc(S(=O)(=O)N(C)C3CCCCC3)ccc21 | 10.1% (inactive)
31 | COc1ccc(-c2noc(CCCC(=O)NC3CCCC3)n2)cc1OC | -17% (inactive)
32 | C=Cc1ccc(Cn2c(C(=O)O)c(CNC3CCCC3)c3ccc(C)cc32)cc1 | -2.87% (inactive)
33 | Cc1cccc(N=Nc2c(O)[nH]c3ccc(F)cc23)c1 | 101% (inactive)
34 | Cc1ccc2c(c1)N(CC(=O)N1CCCC(C)C1)C(=O)CO2 (configuration not stated) | -22.2% (inactive)
35 | Cc1cccc(OCCSc2nc3ccccc3n2CC(=O)N2CCCCC2)c1C | 0.117% (inactive)
36 | COc1ccccc1-c1cc2nc(C)c(CCC(=O)NC3CCCCC3)c(C)n2n1 | -7.07% (inactive)
37 | CC(=O)Nc1ccc(NC(=O)CCCc2nc(-c3ccc(C(C)(C)C)cc3)no2)cc1 | -87.3% (active)
38 | Cc1ccc(-n2nnnc2CNC(=O)c2ccccc2C)cc1C | -15.5% (inactive)
39 | CCC(=O)N1CCc2cc(Br)cc(S(=O)(=O)CCC(=O)N3CCN(c4ccc(F)cc4)CC3)c21 | 25.8% (inactive)
40 | COc1ccc(C(=O)COC(=O)CN2C(=O)C3CC=CCC3C2=O)c(OC)c1 (configuration not stated) | -5.28% (inactive)
41 | Cc1ccc(Nc2c(-c3ccc(N(C)C)cc3)nc3nc[nH]n23)cc1 | -7.65% (inactive)
42 | CCCCn1nc2ccccc2c1OCC | -7.88% (inactive)
43 | O=C(NC(Cc1ccccc1)C(=O)O)/C(=C\c1ccccc1)NC(=O)c1ccco1 (configuration not stated) | 54.3% (inactive)
44 | CSc1ccc(CCNC(=O)C2CCN(c3nnc(-n4cccc4)s3)CC2)cc1 | -19.1% (inactive)

Row | Structure (SMILES) | activity change, negative = inhibition
45 | CC1=CC(=C(C#N)c2nc3ccccc3s2)C=C(C)N1c1ccc(F)cc1F | -64.6% (active)
46 | CCOc1ccc(-c2nnc3ccc(SC)nn23)cc1 | -19.6% (inactive)
47 | Cc1n[nH]c(=O)nc1N/N=C/c1cccs1 | 11.4% (inactive)
48 | COc1cc(NC(=O)c2nc3ccccc3nc2C)cc(OC)c1OC | 22.8% (inactive)
49 | CCOc1cccc(CNC(=O)c2ccc(N3CCCC3)c(NC(=O)Nc3ccccc3CC)c2)c1 | -10.9% (inactive)
50 | C=CCn1c(O)c(/C=N/N2CCOCC2)c(=O)[nH]c1=S | -8.35% (inactive)
51 | CNc1cncc(-c2cccc(C(=O)N3CCOCC3)c2)n1 | 16.3% (inactive)
52 | CC1CCCN1CCC(C(N)=O)(c1ccccc1)c1ccccc1 (configuration not stated) | -15% (inactive)
53 | Cc1noc(/C=C/c2ccco2)c1S(=O)(=O)N1CCC(C(=O)Nc2ccc(Cl)cn2)CC1 | -79.9% (active)
54 | O=C1[C@@H]2C(Cc3ccc(O)cc3)NC3(C(=O)Nc4ccc(F)cc43)[C@@H]2C(=O)N1c1ccc(F)cc1 (some centres not stated) | 5.54% (inactive)
55 | Cc1cccc(-n2ccnc2SCC(=O)Nc2cccc3ccccc23)c1C | -0.357% (inactive)
56 | Cc1ccc(CCNC(=O)C2CCN(c3nnc(-n4cccc4CNc4ccc(C)cc4)s3)CC2)cc1 | -72.7% (active)
57 | COC(=O)c1ccccc1NC(=O)c1cnn(-c2ccc(F)cc2)c1-n1cccc1 | -4.4% (inactive)
58 | O=C(CCSCc1ccccc1F)N1CCN(c2ccc(Cl)cc2)CC1 | -29.1% (inactive)
59 | CCN(CC)P(=O)(Oc1cccc(C)c1)N(CC)CC | -101% (active)
60 | CCc1nn(CC(=O)N2CCN(c3ccc(Cl)cc3)CC2)c(=O)c2cc3occc3n12 | -13.8% (inactive)
61 | COc1ccc(S(=O)(=O)N2CCN(c3ccc(F)cc3)CC2)cc1-c1noc(C)n1 | -18.6% (inactive)
62 | Cc1cccc(-n2ncc(Cl)c(Cl)c2=O)c1 | -104% (active)
63 | Cc1cccc(NC(=O)Cn2c(=O)n(CCC(C)C)c(=O)c3cccnc32)c1 | 28.9% (inactive)
64 | Cc1ccc(OCCSc2nc(-c3cccs3)nc3cc(=O)[nH]n23)cc1Cl | 22.8% (inactive)
65 | COc1ccc(C2C(=O)N(C3CCCCCC3)CC(=O)N2CCc2ccc(Cl)cc2)cc1OC (configuration not stated) | -12.5% (inactive)
66 | CC(C)CC(NC(=O)C1CCCN1C(=O)[C@@H](C)NC(=O)OCc1ccccc1)C(=O)NCC(N)=O (some centres not stated) | -24.5% (inactive)

Row | Structure (SMILES) | activity change, negative = inhibition
67 | CCOc1ccc(S(=O)(=O)c2cn(Cc3ccc(OC)cc3)c3ccc(F)cc3c2=O)cc1 | 5.49% (inactive)
68 | COc1ccc(OC)c(-n2nnc3c(sc4nc(C)c(Br)c(C)c43)c2=O)c1 | -8.62% (inactive)
69 | COc1ccc(C2Sc3ccccc3NC3=C2C(=O)c2ccccc23)c(OC)c1OC (configuration not stated) | -74.4% (active)
70 | Cc1nn(-c2nc(-c3ccccc3)cc(C(F)(F)F)n2)c(C)c1Cl | -14.9% (inactive)
71 | Cc1nnc(SCc2cc(=O)c3cc(F)ccc3[nH]2)n1C | 17.7% (inactive)
72 | O=C(NC1CCCCC1)N1Cc2cc(N3CCCCC3)ccc2-n2nncc2C1 | 40.9% (inactive)
73 | Cc1ccc(C(=O)Nc2ccc3[nH]c(=O)c(=O)[nH]c3c2)cc1 | -0.693% (inactive)
74 | CCOC(=O)CC1(NC(=O)c2cc(COc3cncc(Cl)c3)on2)CCCCC1 | -73.4% (active)
75 | Cc1ccc(O)c(NC(=O)c2cc(-c3ccc(F)cc3)no2)c1 | -17.5% (inactive)
76 | O=C(Nc1ccc(Cl)cc1)c1csc([C@@H]2O[C@H](CO)[C@H](O)[C@H](O)[C@H]2O)n1 | 16.2% (inactive)
77 | CC1CC(C)CN(S(=O)(=O)c2ccc(C(=O)NN3CCOCC3)cc2)C1 (configuration not stated) | -27.9% (inactive)
78 | CCn1c(=O)c(=O)n(CC)c2cc(N3CCCCC3)c(NC(=O)c3cccc(F)c3)cc21 | -12.9% (inactive)
79 | Cc1cccc(-c2nc(SCc3ccc(Br)cc3)n3[nH]c(=O)cc3n2)c1 | -0.292% (inactive)
80 | CC1=C(C(=O)OCc2ccc(C)cc2)C(c2c(Cl)cccc2Cl)CC(=O)N1 (configuration not stated) | -18.7% (inactive)
81 | Cc1c(C)c(C)c(S(=O)(=O)N2CCC3(CC2)OCCO3)c(C)c1C | -6.48% (inactive)
82 | O=c1c2ccccc2nc(-c2ccccc2)n1-c1ccccn1 | -62.3% (active)
83 | CCC1NC(=O)c2cccnc2-n2c1nc1ccc(C)cc1c2=O (configuration not stated) | -2.47% (inactive)
84 | CCSc1nnc(NC(=O)c2cc(=O)c3cc(C)c(C)cc3o2)s1 | 1.6% (inactive)
85 | CC(C)c1ccc(CN2C(=O)C(n3ccc4ccccc43)c3cccc(F)c32)cc1 (configuration not stated) | -19.8% (inactive)
86 | COc1ccccc1Nc1nc(N)nc(CSC(=S)N2CCOCC2)n1 | 37.2% (inactive)
87 | COc1ccc2c(c1)CCc1c(C(=O)Nc3cc(C)ccc3O)noc1-2 | -8.9% (inactive)

Reference: PubChem BioAssay AID1259415 (National Center for Advancing Translational Sciences (NCATS), 2018)
